About 83,000 compounds went through this panel and 20% of them were active in at least one assay; those are over-represented in the sample as a whole.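 In brief: 96-well plates, 48 h treatment, single concentration, percent growth endpoint.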 Unmarked numbers belong to inactive results. Activity calls are given as the source filed them. Rule for the calls: active = growth percent below 10; inactive = the rest.

Among the test systems are SK-MEL-2 melanoma; EKVX NSCLC; SN12C renal; UO-31 renal; TK-10 renal; ACHN renal; CAKI-1 renal; A498 renal; MOLT-4 leukemia; SR leukemia; RPMI-8226 leukemia; OVCAR-8 ovarian; OVCAR-5 ovarian; OVCAR-4 ovarian; SK-OV-3 ovarian; IGROV1 ovarian; OVCAR-3 ovarian; HS 578T breast; NCI/ADR-RES ovarian.
What all share (test): NCI-60 one-dose screen, 48 h (100 = growth as untreated, 0 = no growth, -100 = all killed)
Conditions in all cases: 10 µM

As to `COc1cc(-c2csc(NC(=O)Nc3cc(C(F)(F)F)cc(C(F)(F)F)c3)n2)cc(OC)c1OC`, the growth in the assay on SK-MEL-2 melanoma is 7.21% (active); in the assay with EKVX NSCLC, 4.59% (active); in the assay with SN12C renal it was 7.93% (active); in the assay with UO-31 renal, 7.12% (active); with TK-10 renal it was 9.24% (active); in the assay with ACHN renal it was 4.33% (active). Further, the growth is 10.4% in the assay with CAKI-1 renal; 10.1% in the assay on A498 renal; 17.4% with MOLT-4 leukemia; 16.5% with SR leukemia; -6.92% (active) in the assay with RPMI-8226 leukemia; 19.4% with OVCAR-8 ovarian. Also, the growth is 30.4% in the assay on OVCAR-5 ovarian; 21.1% in the assay on OVCAR-4 ovarian; 0.491% (active) in the assay with SK-OV-3 ovarian; 35.1% in the assay with IGROV1 ovarian; -3.97% (active) in the assay on OVCAR-3 ovarian; 31.2% with HS 578T breast. In addition, the growth in the assay on NCI/ADR-RES ovarian was 10.4%.

As for `CC[C@@H](C(=O)[C@@H](C)[C@@H](O)[C@H](C)[C@@H]1O[C@@H]([C@@H](CC)C(=O)O)CC[C@@H]1C)C1O[C@]2(C=CC(=O)[C@]3(CC[C@@](C)([C@H]4CC[C@](O)(CC)[C@H](C)O4)O3)O2)[C@H](C)C[C@@H]1C` (stereo partly specified), the growth with SK-MEL-2 melanoma was 40.7%; with EKVX NSCLC, 38%; in the assay on SN12C renal, 27.6%; in the assay on UO-31 renal it was 24.3%; with TK-10 renal it was 57.7%; with ACHN renal, 31.6%. Besides, the growth was 27% with CAKI-1 renal; -11.4% (active) with A498 renal; 40.6% with MOLT-4 leukemia; 31.3% in the assay on SR leukemia; 4.99% (active) in the assay with RPMI-8226 leukemia; 44.4% in the assay on OVCAR-8 ovarian. Besides, the growth was 56.1% in the assay with OVCAR-5 ovarian; 47.7% in the assay on OVCAR-4 ovarian; 69.1% in the assay with SK-OV-3 ovarian; 48.4% with IGROV1 ovarian; 27.2% in the assay with OVCAR-3 ovarian; 30.6% with HS 578T breast. Also, the growth in the assay on NCI/ADR-RES ovarian is 40%.

On to `Cc1cc(CSc2ccccc2C(=O)N2CC=C(c3ccccc3)CC2)on1`, for which the growth is 94.1% in the assay with SK-MEL-2 melanoma; 90.7% in the assay on EKVX NSCLC; 105% in the assay on SN12C renal; 88.1% in the assay on UO-31 renal; 96.9% in the assay on TK-10 renal; 91.6% in the assay on ACHN renal. Moreover, the growth was 86.3% in the assay on CAKI-1 renal; 98.4% in the assay on A498 renal; 91.6% in the assay with MOLT-4 leukemia; 85.3% in the assay on SR leukemia; 84.9% with RPMI-8226 leukemia; 111% with OVCAR-8 ovarian. The growth in the assay with OVCAR-5 ovarian is 87.3%; in the assay with OVCAR-4 ovarian it was 89.2%; in the assay on SK-OV-3 ovarian, 107%; with IGROV1 ovarian it was 92.2%; in the assay with OVCAR-3 ovarian, 107%; in the assay with HS 578T breast, 100%. In addition, in the assay on NCI/ADR-RES ovarian, the growth is 90.7%.

In the case of `CC(=O)N[C@H](C(=O)N[C@@H](CCCNC(=N)N)C(=O)N[C@@H](CCCCN)C(=O)N[C@@H](CCCNC(=N)N)C(=O)N[C@]1(C)CCCCCC/C=C\CCC[C@@](C)(C(=O)N[C@@H](CCCNC(=N)N)C(=O)N[C@@H](CCC(=O)O)C(=O)N[C@@H](CC(C)C)C(=O)N[C@H](C(=O)N[C@@H](CCC(=O)O)C(N)=O)C(C)C)NC(=O)[C@H](CCC(N)=O)NC(=O)[C@H](CC(C)C)NC(=O)[C@H](CC(C)C)NC(=O)[C@H](CCCNC(=N)N)NC(=O)[C@H](CCCNC(=N)N)NC(=O)[C@H](CC(C)C)NC1=O)C(C)C`, the growth is 53.5% in the assay with SK-MEL-2 melanoma; -22.3% (active) in the assay with EKVX NSCLC; -41.3% (active) in the assay with SN12C renal; 50.1% with UO-31 renal; -43% (active) in the assay with TK-10 renal; 9.21% (active) with ACHN renal. Also, the growth with CAKI-1 renal was 16.1%; in the assay on A498 renal, 1.28% (active); with MOLT-4 leukemia it was 34.6%; in the assay with SR leukemia it was 15.4%; in the assay with RPMI-8226 leukemia, 20.9%; with OVCAR-8 ovarian it was -15.5% (active). In addition, the growth with OVCAR-5 ovarian is 38.3%; in the assay on SK-OV-3 ovarian, 53.1%; with IGROV1 ovarian it was 58.8%; with OVCAR-3 ovarian, -38.9% (active); in the assay with HS 578T breast it was -33.9% (active); in the assay on NCI/ADR-RES ovarian it was 7.03% (active).

As for `CC(=O)N[C@H](C(=O)N[C@@H](CCCNC(=N)N)C(=O)N[C@@H](CCCCN)C(=O)N[C@@H](CCCNC(=N)N)C(=O)NC(C(=O)N[C@@H](CC(C)C)C(=O)N[C@@H](CCCNC(=N)N)C(=O)N[C@@]1(C)CCC/C=C\CCC[C@@](C)(C(=O)N[C@@H](CCCNC(=N)N)C(=O)N[C@@H](CCC(=O)O)C(=O)N[C@@H](CC(C)C)C(=O)N[C@H](C(=O)N[C@@H](CCC(=O)O)C(N)=O)C(C)C)NC(=O)[C@H](CCC(N)=O)NC(=O)[C@H](CC(C)C)NC(=O)[C@H](CC(C)C)NC1=O)[C@@H](C)O)C(C)C` (stereo partly specified), the growth in the assay on SK-MEL-2 melanoma is -6.77% (active); in the assay on EKVX NSCLC, 0.7% (active); with SN12C renal, -52% (active); with UO-31 renal it was 78.5%; with TK-10 renal, -37.3% (active); with ACHN renal, 41.2%. For the same compound, the growth in the assay on CAKI-1 renal was 32.3%; with A498 renal, 26.9%; in the assay on MOLT-4 leukemia, 32.7%; with SR leukemia, 14%; in the assay on RPMI-8226 leukemia, -11% (active); in the assay with OVCAR-8 ovarian, 9.08% (active). Moreover, the growth in the assay on OVCAR-5 ovarian is 25.5%; with OVCAR-4 ovarian, 75.9%; with SK-OV-3 ovarian, 53.3%; with IGROV1 ovarian, 60.3%; in the assay with OVCAR-3 ovarian, 16.8%; in the assay with HS 578T breast it was -53.9% (active). The growth in the assay on NCI/ADR-RES ovarian was 17.3%.

For `CC(C)(C)c1ccc(S(=O)(=O)Oc2ccc(NC(=O)C3CCCCC3)cc2)cc1`, the growth in the assay with SK-MEL-2 melanoma is 31.6%; in the assay with EKVX NSCLC, 23.8%; with SN12C renal, 60.2%; with UO-31 renal it was 38%; in the assay with TK-10 renal, 57.8%; in the assay on ACHN renal, 25.7%. Also, the growth in the assay with CAKI-1 renal was 58.3%; in the assay on A498 renal, 90%; with MOLT-4 leukemia, 33.5%; in the assay on SR leukemia, 42.6%; in the assay on RPMI-8226 leukemia, 13.6%; in the assay with OVCAR-8 ovarian, 51%. In addition, the growth with OVCAR-5 ovarian was 85.1%; in the assay on OVCAR-4 ovarian, 47.5%; with IGROV1 ovarian, 76.3%; with OVCAR-3 ovarian it was 40.7%; with HS 578T breast, 81.4%; in the assay on NCI/ADR-RES ovarian, 29.8%.

For `Cc1cccc(N=Cc2ccccc2O)c1C`, the growth with SK-MEL-2 melanoma was 129%; in the assay with EKVX NSCLC it was 93.7%; in the assay with SN12C renal, 89.6%; with UO-31 renal it was 105%; with TK-10 renal, 121%; with ACHN renal, 110%. Besides, the growth with CAKI-1 renal is 92.4%; with A498 renal, 106%; in the assay with MOLT-4 leukemia it was 98.1%; with SR leukemia it was 111%; with RPMI-8226 leukemia it was 96.9%; in the assay with OVCAR-8 ovarian, 98.2%. The growth was 108% in the assay on OVCAR-5 ovarian; 104% in the assay with OVCAR-4 ovarian; 108% with SK-OV-3 ovarian; 115% in the assay on IGROV1 ovarian; 113% in the assay with OVCAR-3 ovarian; 101% in the assay on HS 578T breast. Also, the growth in the assay on NCI/ADR-RES ovarian is 101%.

These data come from PubChem BioAssay (NCI).
